# Test results: the supplement of paper PMC10849652
# The full data set covers some 7,900 targets. This sample favours those with a hit. About 0.6% of all pairs of compound and target were hits. Unmarked numbers belong to inactive results.
# Key:
# Assay in all cases: log2 fold change, soluble protein after heating vs DMSO (PISA); higher = thermal stabilisation; K562 cells, 10 uM, 30 min; active = over 0.2 and 3.5 SD of the protein, either way, in both replicates (recomputed)
# [1] = compound: COC1=CC=C(C=C1)CN2C=CC3=C2C=C(C=C3)C(=O)NO
# Procedure, shortened: (§1)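 K562 cells at 2×10^6 cells/mL were exposed to 10 μM compound for 30 min, then aliquots were heated for 3 min across 48°C-58°C, pooled, and extracted in PBS containing 0.5% NP-40 at 4°C. The supernatant after 21,000xg for 90 min was taken as soluble protein and measured by TMTpro 16plex LC-MS/MS with channel sums equalised. Thermal stability is reported relative to control samples, with values from duplicates. Fold changes are given on a log2 scale.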
# [2] = compound: CON(C)C(=O)N1N=C(c2cc(F)ccc2F)S[C@@]1(CCCN)c1ccccc1 [filanesib]
# Procedure, shortened: as §1
# [3] = compound: CO[C@H]1C[C@@H]2CC[C@@H](C)[C@@](O)(O2)C(=O)C(=O)N2CCCC[C@H]2C(=O)O[C@H]([C@H](C)C[C@@H]2CC[C@H](n3cnnn3)[C@H](OC)C2)CC(=O)[C@H](C)/C=C(\C)[C@@H](O)[C@@H](OC)C(=O)[C@H](C)C[C@H](C)/C=C/C=C/C=C/1C [zotarolimus]
# Procedure, shortened: as §1
# [4] = compound: COc1cc(C(=O)O)ccc1NC(=O)[C@@H]1N[C@@H](CC(C)(C)C)[C@](C#N)(c2ccc(Cl)cc2F)[C@H]1c1cccc(Cl)c1F [idasanutlin]
# Procedure, shortened: as §1
# [5] = compound: COc1cc(Nc2ncc3c(n2)-c2ccc(Cl)cc2C(c2c(F)cccc2OC)=NC3)ccc1C(=O)O [alisertib]
# Procedure, shortened: as §1
# [6] = compound: COc1cc2nc(-c3cc(F)ccc3O)nc(N[C@@H]3CNC[C@H]3C(C)(C)O)c2cc1OC
# Procedure, shortened: as §1
# [7] = compound: COc1cc2ncnc(Nc3ccc(F)c(Cl)c3)c2cc1OCCCN1CCOCC1 [gefitinib]
# Procedure, shortened: as §1
# [8] = compound: COc1cccc2cc(-c3nc([C@H]4CC[C@H](C(=O)O)CC4)n4ncnc(N)c34)[nH]c12
# Procedure, shortened: as §1
# [9] = compound: CS(=O)(=O)CCNCc1ccc(-c2ccc3ncnc(Nc4ccc(OCc5cccc(F)c5)c(Cl)c4)c3c2)o1 [lapatinib]
# Procedure, shortened: as §1
# [10] = compound: CS(=O)(=O)N1CCN(Cc2cc3nc(-c4cccc5[nH]ncc45)nc(N4CCOCC4)c3s2)CC1 [pictilisib]
# Procedure, shortened: as §1
# [11] = compound: CS(=O)(=O)c1ccc(-c2cnc(N)c(C(=O)Nc3ccccc3)n2)cc1
# Procedure, shortened: as §1
# [12] = compound: C[C@@H](Oc1cc(-c2cnn(C3CCNCC3)c2)cnc1N)c1c(Cl)ccc(F)c1Cl [crizotinib]
# Procedure, shortened: as §1
# [13] = compound: C[C@@H]1COCCN1C2=NC(=NC(=C2)C3(CC3)S(=O)(=O)C)C4=C5C=CNC5=CC=C4
# Procedure, shortened: as §1
# [14] = compound: C[C@H](C1=CC=C(C=C1)C(=O)NC2=C3C=CNC3=NC=C2)N
# Procedure, shortened: as §1
# [15] = compound: C[C@H](Nc1ncnc2nc[nH]c12)c1cc2cccc(Cl)c2c(=O)n1-c1ccccc1 [duvelisib]
# Procedure, shortened: as §1
# [16] = compound: Cc1cc(Nc2cc(CN3CCOCC3)c3nc(C)c(Cc4ccc(Cl)cc4F)n3n2)n[nH]1 [gandotinib]
# Procedure, shortened: as §1
# [17] = compound: Cc1cc(Nc2cc(N3CCN(C)CC3)nc(Sc3ccc(NC(=O)C4CC4)cc3)n2)n[nH]1 [tozasertib]
# Procedure, shortened: as §1
# [18] = compound: Cc1cc(SCc2sc(-c3ccc(C(F)(F)F)cc3)nc2C)ccc1OCC(=O)O
# Procedure, shortened: as §1
# [19] = compound: Cc1ccc(-n2nc(C(C)(C)C)cc2NC(=O)Nc2ccc(OCCN3CCOCC3)c3ccccc23)cc1 [doramapimod]
# Procedure, shortened: as §1
# [20] = compound: Cc1ccc(C(=O)N(CCCN)[C@@H](c2nc3cc(Cl)ccc3c(=O)n2Cc2ccccc2)C(C)C)cc1 [ispinesib]
# Procedure, shortened: as §1
# Sequence of UniProt Q9NR45 (Q9NR45 whole entry, looked up): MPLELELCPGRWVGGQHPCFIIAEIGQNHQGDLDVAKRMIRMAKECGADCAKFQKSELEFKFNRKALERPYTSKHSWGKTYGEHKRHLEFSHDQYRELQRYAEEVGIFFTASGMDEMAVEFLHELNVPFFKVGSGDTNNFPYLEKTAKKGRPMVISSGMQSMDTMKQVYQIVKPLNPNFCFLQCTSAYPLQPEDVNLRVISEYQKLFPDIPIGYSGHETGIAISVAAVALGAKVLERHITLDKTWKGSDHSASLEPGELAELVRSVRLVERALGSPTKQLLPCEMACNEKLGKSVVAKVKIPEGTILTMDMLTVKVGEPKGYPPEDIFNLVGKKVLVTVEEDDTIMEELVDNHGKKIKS
# Sequence of UniProt Q6VY07 (Q6VY07 whole entry, looked up): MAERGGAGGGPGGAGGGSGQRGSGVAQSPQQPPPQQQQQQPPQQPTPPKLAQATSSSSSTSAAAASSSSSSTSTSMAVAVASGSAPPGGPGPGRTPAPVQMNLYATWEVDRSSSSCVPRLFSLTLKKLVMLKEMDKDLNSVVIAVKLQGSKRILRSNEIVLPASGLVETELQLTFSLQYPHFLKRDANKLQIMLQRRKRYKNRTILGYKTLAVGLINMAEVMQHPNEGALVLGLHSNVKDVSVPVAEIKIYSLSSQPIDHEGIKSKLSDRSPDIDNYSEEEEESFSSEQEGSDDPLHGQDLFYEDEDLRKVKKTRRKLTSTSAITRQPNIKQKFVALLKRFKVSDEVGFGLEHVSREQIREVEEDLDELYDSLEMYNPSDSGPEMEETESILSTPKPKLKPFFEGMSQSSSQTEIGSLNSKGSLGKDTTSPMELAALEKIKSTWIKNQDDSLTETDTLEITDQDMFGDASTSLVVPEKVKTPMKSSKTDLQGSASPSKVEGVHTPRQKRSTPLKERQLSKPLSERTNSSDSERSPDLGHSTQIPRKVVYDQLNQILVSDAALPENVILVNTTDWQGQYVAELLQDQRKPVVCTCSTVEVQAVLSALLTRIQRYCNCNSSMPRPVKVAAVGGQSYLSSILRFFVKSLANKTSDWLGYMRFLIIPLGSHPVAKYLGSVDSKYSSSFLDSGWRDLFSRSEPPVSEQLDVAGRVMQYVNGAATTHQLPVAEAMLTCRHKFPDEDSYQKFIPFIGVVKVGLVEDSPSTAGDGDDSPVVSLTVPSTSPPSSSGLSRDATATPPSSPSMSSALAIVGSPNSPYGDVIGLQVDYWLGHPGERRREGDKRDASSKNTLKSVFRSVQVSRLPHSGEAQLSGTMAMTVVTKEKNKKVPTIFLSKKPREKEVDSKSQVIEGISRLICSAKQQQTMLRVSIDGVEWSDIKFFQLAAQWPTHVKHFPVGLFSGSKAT
# Sequence of UniProt Q8N6M0 (Q8N6M0 whole entry, looked up): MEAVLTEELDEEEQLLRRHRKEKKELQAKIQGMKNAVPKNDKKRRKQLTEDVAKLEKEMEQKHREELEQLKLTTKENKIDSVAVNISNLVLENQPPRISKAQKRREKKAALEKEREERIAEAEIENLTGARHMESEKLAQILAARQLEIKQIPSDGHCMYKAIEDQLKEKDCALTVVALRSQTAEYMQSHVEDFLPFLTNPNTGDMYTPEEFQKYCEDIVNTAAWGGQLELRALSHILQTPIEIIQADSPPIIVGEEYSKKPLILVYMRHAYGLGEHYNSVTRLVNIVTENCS
# Sequence of UniProt P56556 (P56556 whole entry, looked up): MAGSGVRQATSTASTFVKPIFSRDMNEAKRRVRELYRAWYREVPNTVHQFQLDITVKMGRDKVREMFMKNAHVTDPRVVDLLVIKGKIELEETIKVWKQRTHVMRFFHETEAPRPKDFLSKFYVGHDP
# Sequence of UniProt Q9BUK6 (Q9BUK6 whole entry, looked up): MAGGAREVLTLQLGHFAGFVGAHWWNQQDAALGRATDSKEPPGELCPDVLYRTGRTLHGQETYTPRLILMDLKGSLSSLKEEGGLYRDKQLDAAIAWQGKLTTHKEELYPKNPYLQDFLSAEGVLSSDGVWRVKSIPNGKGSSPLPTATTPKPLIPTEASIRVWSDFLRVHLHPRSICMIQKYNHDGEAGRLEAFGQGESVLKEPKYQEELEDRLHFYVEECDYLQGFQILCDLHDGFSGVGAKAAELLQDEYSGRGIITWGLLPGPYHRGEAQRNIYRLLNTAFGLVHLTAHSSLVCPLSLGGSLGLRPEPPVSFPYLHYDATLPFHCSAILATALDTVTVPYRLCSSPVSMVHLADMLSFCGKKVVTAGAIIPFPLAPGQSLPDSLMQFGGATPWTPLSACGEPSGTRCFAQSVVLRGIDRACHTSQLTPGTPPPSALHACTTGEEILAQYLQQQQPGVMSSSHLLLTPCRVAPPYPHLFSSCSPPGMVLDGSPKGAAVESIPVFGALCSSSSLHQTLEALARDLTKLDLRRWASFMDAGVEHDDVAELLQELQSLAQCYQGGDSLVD
# Sequence of UniProt O00567 (O00567 whole entry, looked up): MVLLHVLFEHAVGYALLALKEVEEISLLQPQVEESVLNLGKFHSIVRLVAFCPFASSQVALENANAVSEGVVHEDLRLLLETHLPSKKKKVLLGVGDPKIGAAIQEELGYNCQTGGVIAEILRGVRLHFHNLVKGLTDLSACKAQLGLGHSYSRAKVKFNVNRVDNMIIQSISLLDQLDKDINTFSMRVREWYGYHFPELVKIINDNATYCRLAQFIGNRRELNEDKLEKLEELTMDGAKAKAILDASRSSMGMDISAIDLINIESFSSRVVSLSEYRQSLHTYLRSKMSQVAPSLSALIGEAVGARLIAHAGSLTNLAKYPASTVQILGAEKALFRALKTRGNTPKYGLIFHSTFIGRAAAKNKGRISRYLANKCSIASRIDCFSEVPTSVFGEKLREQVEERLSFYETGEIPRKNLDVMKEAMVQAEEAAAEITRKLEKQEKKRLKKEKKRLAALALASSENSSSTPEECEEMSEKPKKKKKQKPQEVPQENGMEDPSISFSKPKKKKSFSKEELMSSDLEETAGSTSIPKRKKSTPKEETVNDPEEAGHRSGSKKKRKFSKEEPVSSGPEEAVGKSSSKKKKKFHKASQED
# Sequence of UniProt P35749 (P35749 whole entry, looked up): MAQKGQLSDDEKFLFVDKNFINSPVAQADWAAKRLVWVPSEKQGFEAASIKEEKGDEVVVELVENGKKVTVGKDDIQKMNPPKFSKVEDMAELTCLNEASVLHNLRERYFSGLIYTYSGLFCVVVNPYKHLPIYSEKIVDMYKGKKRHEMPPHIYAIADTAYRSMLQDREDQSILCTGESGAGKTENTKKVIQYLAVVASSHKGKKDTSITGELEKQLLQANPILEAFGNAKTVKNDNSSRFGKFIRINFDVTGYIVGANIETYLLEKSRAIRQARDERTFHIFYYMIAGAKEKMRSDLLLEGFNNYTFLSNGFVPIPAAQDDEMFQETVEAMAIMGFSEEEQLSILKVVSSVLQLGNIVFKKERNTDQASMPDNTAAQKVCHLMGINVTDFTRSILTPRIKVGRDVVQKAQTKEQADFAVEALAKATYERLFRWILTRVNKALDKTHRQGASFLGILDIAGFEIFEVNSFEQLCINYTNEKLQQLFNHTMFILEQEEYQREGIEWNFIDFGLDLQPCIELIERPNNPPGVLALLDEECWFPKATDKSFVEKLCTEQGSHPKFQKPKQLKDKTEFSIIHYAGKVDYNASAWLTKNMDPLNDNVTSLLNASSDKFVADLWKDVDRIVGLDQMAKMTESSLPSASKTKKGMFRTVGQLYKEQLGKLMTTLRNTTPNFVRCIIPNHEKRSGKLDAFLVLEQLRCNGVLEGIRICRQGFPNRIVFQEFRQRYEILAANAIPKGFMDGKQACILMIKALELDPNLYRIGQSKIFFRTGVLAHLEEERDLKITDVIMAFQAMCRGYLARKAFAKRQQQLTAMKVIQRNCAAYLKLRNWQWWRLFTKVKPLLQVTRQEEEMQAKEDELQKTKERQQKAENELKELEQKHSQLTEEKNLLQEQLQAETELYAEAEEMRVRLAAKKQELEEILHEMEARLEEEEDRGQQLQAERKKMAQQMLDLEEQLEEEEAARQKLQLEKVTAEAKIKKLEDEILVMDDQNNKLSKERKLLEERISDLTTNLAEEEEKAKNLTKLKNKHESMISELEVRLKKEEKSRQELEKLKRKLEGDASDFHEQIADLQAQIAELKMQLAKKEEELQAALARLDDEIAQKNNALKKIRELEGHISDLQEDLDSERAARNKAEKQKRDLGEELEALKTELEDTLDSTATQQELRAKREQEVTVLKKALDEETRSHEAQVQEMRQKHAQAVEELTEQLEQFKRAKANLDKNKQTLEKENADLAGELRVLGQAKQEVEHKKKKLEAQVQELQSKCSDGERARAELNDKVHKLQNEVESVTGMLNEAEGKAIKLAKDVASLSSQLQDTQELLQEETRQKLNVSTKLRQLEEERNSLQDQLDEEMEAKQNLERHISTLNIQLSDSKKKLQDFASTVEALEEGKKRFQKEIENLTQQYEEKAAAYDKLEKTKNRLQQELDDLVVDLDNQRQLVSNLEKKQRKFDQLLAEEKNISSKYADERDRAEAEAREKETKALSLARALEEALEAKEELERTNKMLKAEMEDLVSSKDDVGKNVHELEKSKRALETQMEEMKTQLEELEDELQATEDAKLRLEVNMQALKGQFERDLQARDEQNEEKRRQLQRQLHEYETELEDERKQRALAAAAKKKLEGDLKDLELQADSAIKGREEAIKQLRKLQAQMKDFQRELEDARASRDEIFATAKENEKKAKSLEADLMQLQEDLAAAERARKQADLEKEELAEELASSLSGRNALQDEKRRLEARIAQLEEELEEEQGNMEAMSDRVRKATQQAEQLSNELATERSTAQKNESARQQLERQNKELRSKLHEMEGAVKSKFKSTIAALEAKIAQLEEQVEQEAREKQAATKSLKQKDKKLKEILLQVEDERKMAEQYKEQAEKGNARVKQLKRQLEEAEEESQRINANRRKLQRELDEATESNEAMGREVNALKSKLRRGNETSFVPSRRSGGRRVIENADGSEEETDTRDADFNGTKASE
# Sequence of UniProt Q9BRA0 (Q9BRA0 whole entry, looked up): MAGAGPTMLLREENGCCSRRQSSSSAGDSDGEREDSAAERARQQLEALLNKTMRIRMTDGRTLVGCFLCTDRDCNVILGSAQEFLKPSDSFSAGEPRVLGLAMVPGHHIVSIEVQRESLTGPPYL
Target,log2 fold change [1],log2 fold change [2],log2 fold change [3],log2 fold change [4],log2 fold change [5],log2 fold change [6],log2 fold change [7],log2 fold change [8],log2 fold change [9],log2 fold change [10],log2 fold change [11],log2 fold change [12],log2 fold change [13],log2 fold change [14],log2 fold change [15],log2 fold change [16],log2 fold change [17],log2 fold change [18],log2 fold change [19],log2 fold change [20]
NCL (UniProt P19338),-0.091,0.454,0.026,0.274,-0.16,-0.099,-0.022,-0.217,0.159,-0.085,-0.136,0.12,-0.59,0.428,-0.162,0.315,0.064,0.075,0.254,-0.19
MRPS5 (UniProt P82675),-0.06,0.078,0.091,-0.37 (active),0.021,0.015,-0.026,0.02,0.054,-0.026,0.123,-0.061,0.125,0.169,0.016,-0.08,-0.065,0.131,0.071,-0.451 (active)
NNMT (UniProt P40261),-0.057,-0.163,-0.001,-0.076,-0.06,0.216,0.041,0.017,-0.019,0.06,0.039,-0.08,0.085,-0.06,0.06,-0.002,-0.007,-0.09,0,–
NAA38 isoform 2 (UniProt Q9BRA0),0.033,-0.014,0.001,-0.045,0.044,-0.005,0.02,0.052,0.062,0.023,0.012,-0.052,0.099,0.018,0.124,-0.004,-0.013,0.015,-0.02,-0.064
MND1 (UniProt Q9BWT6),-0.037,-0.057,-0.077,0.099,0.062,-0.235,-0.193,0.03,-0.025,0.032,0,-0.217,0.005,0.018,0.016,-0.076,-0.152,-0.024,0.009,-0.184
OXSM (UniProt Q9NWU1),0.033,-0.014,-0.005,0.039,-0.131,-0.041,-0.001,0.025,0.007,0.057,0.016,0.053,0.036,-0.07,-0.024,-0.054,0.011,-0.002,-0.055,0.077
MRPS10 (UniProt P82664),-0.041,0.045,0.08,-0.088,-0.014,-0.017,-0.042,0.012,0.069,-0.112,0.028,0.005,-0.033,0.08,-0.005,0.019,0.002,0.002,0.029,-0.265 (active)
OTUD6B (UniProt Q8N6M0),0.016,-0.025,0.1,-0.012,0.005,0.005,-0.017,-0.013,-0.028,0.017,0.013,-0.146,0.024,0,-0.02,-0.086,0.055,0.122,0.009,-0.165
PACS1 (UniProt Q6VY07),0.105,0.047,0.008,-0.005,0.006,0.054,0.043,0.002,0.013,0.021,0.013,-0.053,0.051,-0.015,0.033,-0.018,0,-0.014,0.06,0.042
NAP1L1 (UniProt P55209),-0.001,0.08,0.078,0.053,-0.043,0.078,-0.002,-0.041,-0.005,0.107,0.018,-0.025,-0.122,-0.021,0.068,-0.09,0.045,-0.016,0.009,0.04
MYH11 isoform 2 (UniProt P35749),0.027,-0.002,0.022,-0.045,0.033,0.067,0.025,-0.033,0.018,-0.035,-0.026,-0.025,0.01,-0.078,0,0.014,-0.032,0.009,0.057,-0.012
NDUFA6 (UniProt P56556),0.097,-0.035,0.05,-0.383 (active),0.044,0.048,-0.004,0.068,0.097,0.087,0.012,-0.044,0.172,-0.078,0.017,-0.22,-0.009,0.098,-0.004,0
NANS (UniProt Q9NR45),-0.11,-0.115,0.017,-0.045,-0.008,-0.017,-0.057,-0.017,-0.005,-0.018,-0.074,0.026,0.052,-0.098,0.02,-0.03,0.043,0.001,-0.006,0.074
PAK1 isoform 2 (UniProt Q13153),0.178,0.04,0.003,-0.155,0.086,-0.007,-0.025,-0.098,-0.015,0.183,0.009,0.054,0.063,-0.308 (active),0.09,-0.098,-0.076,0.056,-0.155,0.084
MSTO1 (UniProt Q9BUK6),-0.022,-0.078,-0.045,-0.08,0.007,0.024,-0.018,0.025,-0.009,0.021,-0.014,-0.081,0.09,0.025,0.009,-0.003,0.02,0.009,0.027,-0.053
NOP56 (UniProt O00567),-0.083,0.605 (active),0.136,0.345,0.007,0.045,-0.046,-0.078,0.098,0.013,-0.101,-0.103,-0.338,0.285,-0.022,0.064,-0.043,0,0.178,0.162
